Test results published in PubChem BioAssay (NCATS).
Several values for one entry are separate records, joined by “and”; a condition that tells them apart may be missing. Equal entries are not always repeated. Activity calls are given as the source filed them. The call rests on the fitted dose curve.

Assay: qHTS drug screen for cell cycle checkpoint inhibitors in PARPi-resistant BRCA-mutant ovarian cancer cell lines. (AID 1963452)
Conditions: PEO1/OlaR viability, CellTiter-Glo luminescence, 96 h; stronger effect = lower value
Procedure, shortened: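 PEO1, PEO4 and PEO1/OlaR ovarian cancer cells, 600 per well, exposed 96 h at 37C to a dilution series. Viability read by CellTiter-Glo luminescence, normalized to DMSO and empty wells; activity summarized as Z-AUC.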

SMILES | Z-AUC
Cc1cnc(Nc2ccc(F)cc2Cl)nc1-c1c[nH]c(C(=O)NC(CO)c2cccc(Cl)c2)c1 (stereo unspecified) | -0.685 (inactive)
CN(C)C/C=C/C(=O)Nc1cccc(C(=O)Nc2cccc(Nc3ncc(Cl)c(-c4c[nH]c5ccccc45)n3)c2)c1 | -1.57 (inactive)
CN1CCN(C2CCC(n3cc(-c4ccc(Oc5ccccc5)cc4)c4c(N)ncnc43)CC2)CC1 (stereo unspecified) | -1.03 (inactive)
CNC(=O)c1cccc(-c2ccc3c(N4CCOC[C@@H]4C)nc(N4CCOC[C@@H]4C)nc3n2)c1 | -1.02 (inactive)
CCCN1CCN(c2ccc(C(=O)NC3(C(=O)NCC#N)CCCCC3)cc2)CC1 | 0.959 (inactive)
CNCc1ccc(-c2cc(-c3nc(-c4ccc(S(=O)(=O)C(C)C)cc4)cnc3N)on2)cc1 | 0.146 (inactive)
CCN1CCN(Cc2ccc(NC(=O)c3ccc(C)c(NC(=O)c4cncc(-c5cccs5)c4)c3)cc2C(F)(F)F)CC1 | -1.84 (inactive)
NC(=O)[C@H]1CCS[C@@H]2C[C@]3(CCCN3C(=O)Cc3ccc(NC(=O)COc4ccc(Cl)cc4Cl)cc3)C(=O)N12 | -0.482 (inactive)
CO[C@H]1C[C@@H]2CC[C@@H](C)[C@@](O)(O2)C(=O)C(=O)N2CCCC[C@H]2C(=O)O[C@H]([C@H](C)C[C@@H]2CC[C@@H](OP(C)(C)=O)[C@H](OC)C2)CC(=O)[C@H](C)/C=C(\C)[C@@H](O)[C@@H](OC)C(=O)[C@H](C)C[C@H](C)/C=C/C=C/C=C/1C | 0.099 (inactive)
COc1c(Nc2ncc(Cl)c(N[C@H]3[C@@H](C(N)=O)[C@@H]4C=C[C@H]3C4)n2)ccc2c1CC[C@@H](N1CCOCC1)CC2 | 0.583 (inactive)
c1cn2cc(-c3ccc4cn[nH]c4c3)nc(Nc3ccc(N4CCOCC4)cc3)c2n1 | -0.306 (inactive)
CC(C)c1c2cc(-c3ccnc(NC4CCC(NC5CCOCC5)CC4)n3)ccc2nn1C (stereo unspecified) | -1.95 (inactive)
CCCCc1nc2cc(/C=C/C(=O)NO)ccc2n1CCN(CC)CC | 0.0461 (inactive)
O=C(NOCC(O)CO)c1ccc(F)c(F)c1Nc1ccc(I)cc1F (stereo unspecified) | -1.69 (inactive)
CS(=O)(=O)N1CCC(NC(=O)c2[nH]ncc2NC(=O)c2c(Cl)cccc2Cl)CC1 | -1.39 (inactive)
CCCCNc1ncc2c(-c3ccc(CN4CCN(C)CC4)cc3)cn(C3CCC(O)CC3)c2n1 (stereo unspecified) | -1.53 (inactive) and -0.825 (inactive)
Nc1ccc(/C=C/C(=O)NCc2cc3cc(-c4ccc(C(=O)N5CCC(F)(F)CC5)cc4)cc(-c4ccc(F)cc4)c3o2)cn1 | -0.388 (inactive)

Same assay, conditions: PEO1/OlaR viability, CellTiter-Glo luminescence, 96 h; measured here: PEO1 parental Z-AUC; stronger effect = lower value

SMILES | Z-AUC
Cn1cncc1C(N)(c1ccc(Cl)cc1)c1ccc2c(c1)c(-c1cccc(Cl)c1)cc(=O)n2C (stereo unspecified) | -0.892
COc1cc(C(=O)NC2CCN(C)CC2)c(F)cc1Nc1ncc2c(n1)N(C1CCCC1)CC(F)(F)C(=O)N2C | -2.61
Cc1ccc(-c2ccc3ncc4c(c3n2)n(C2CCN(C(=O)[C@H](C)O)CC2)c(=O)n4C)cn1 | -2.34
COC(=O)N(C)c1c(N)nc(-c2nn(Cc3ccccc3F)c3ncccc23)nc1N | 0.888
Cc1c(F)cc(C(=O)NC2CC2)cc1-c1c(F)cn2c(C(C)(C)C)nnc2c1F | 0.963
CC(C)c1cc(CNc2nc(Nc3cc(C4CC4)[nH]n3)cc(N3CCN(C)CC3)n2)on1 | -1.91
CC[C@H](NC(=O)[C@H](CS(=O)(=O)CC1CC1)N[C@@H](c1ccc(F)cc1)C(F)(F)F)C(=O)C(=O)NC1CC1 | 1.63
C[C@H]1Oc2cc(cnc2N)-c2c(nn(C)c2C#N)CN(C)C(=O)c2ccc(F)cc21 | -0.00425 and 0.761
Cc1[nH]nc(C(F)(F)F)c1Cc1sc2c(c1C(=O)N1C[C@](C)(O)CO1)c(=O)n(C)c(=O)n2C(C)C | 0.611
CNC(=O)c1cc(Oc2ccc3nc(N[C@@H]4CCCC[C@H]4O)sc3c2)ccn1 | -0.612
Cc1cnc(Nc2ccc(F)cc2Cl)nc1-c1c[nH]c(C(=O)NC(CO)c2cccc(Cl)c2)c1 (stereo unspecified) | -0.607
CN(C)C/C=C/C(=O)Nc1cccc(C(=O)Nc2cccc(Nc3ncc(Cl)c(-c4c[nH]c5ccccc45)n3)c2)c1 | -1.76
CN1CCN(C2CCC(n3cc(-c4ccc(Oc5ccccc5)cc4)c4c(N)ncnc43)CC2)CC1 (stereo unspecified) | -1.14
CNC(=O)c1cccc(-c2ccc3c(N4CCOC[C@@H]4C)nc(N4CCOC[C@@H]4C)nc3n2)c1 | -0.895
CCCN1CCN(c2ccc(C(=O)NC3(C(=O)NCC#N)CCCCC3)cc2)CC1 | 0.728
CNCc1ccc(-c2cc(-c3nc(-c4ccc(S(=O)(=O)C(C)C)cc4)cnc3N)on2)cc1 | 0.477
CCN1CCN(Cc2ccc(NC(=O)c3ccc(C)c(NC(=O)c4cncc(-c5cccs5)c4)c3)cc2C(F)(F)F)CC1 | -1.46
NC(=O)[C@H]1CCS[C@@H]2C[C@]3(CCCN3C(=O)Cc3ccc(NC(=O)COc4ccc(Cl)cc4Cl)cc3)C(=O)N12 | 0.014
CO[C@H]1C[C@@H]2CC[C@@H](C)[C@@](O)(O2)C(=O)C(=O)N2CCCC[C@H]2C(=O)O[C@H]([C@H](C)C[C@@H]2CC[C@@H](OP(C)(C)=O)[C@H](OC)C2)CC(=O)[C@H](C)/C=C(\C)[C@@H](O)[C@@H](OC)C(=O)[C@H](C)C[C@H](C)/C=C/C=C/C=C/1C | 0.103
Cc1cc(Nc2cc(N3CCN(C)CC3)nc(/C=C/c3ccccc3)n2)n[nH]1 | -1.58
COc1cc2ncnc(Nc3ccc(F)c(Cl)c3)c2cc1NC(=O)/C=C/CN1CCCCC1 | -1.17
COc1c(Nc2ncc(Cl)c(N[C@H]3[C@@H](C(N)=O)[C@@H]4C=C[C@H]3C4)n2)ccc2c1CC[C@@H](N1CCOCC1)CC2 | 0.18
c1cn2cc(-c3ccc4cn[nH]c4c3)nc(Nc3ccc(N4CCOCC4)cc3)c2n1 | -0.0182
CC(C)c1c2cc(-c3ccnc(NC4CCC(NC5CCOCC5)CC4)n3)ccc2nn1C (stereo unspecified) | -2.05
CCCCc1nc2cc(/C=C/C(=O)NO)ccc2n1CCN(CC)CC | -0.0677
O=C(NOCC(O)CO)c1ccc(F)c(F)c1Nc1ccc(I)cc1F (stereo unspecified) | -1.32
CS(=O)(=O)N1CCC(NC(=O)c2[nH]ncc2NC(=O)c2c(Cl)cccc2Cl)CC1 | -1.73
CCCCNc1ncc2c(-c3ccc(CN4CCN(C)CC4)cc3)cn(C3CCC(O)CC3)c2n1 (stereo unspecified) | -1.06 and -0.682
Nc1ccc(/C=C/C(=O)NCc2cc3cc(-c4ccc(C(=O)N5CCC(F)(F)CC5)cc4)cc(-c4ccc(F)cc4)c3o2)cn1 | -0.891
